HT1080NT lethal = qHTS for induction of synthetic lethality in tumor cells producing 2HG: qHTS for the HT-1080-NT fibrosarcoma cell line. HT-1080-NT fibrosarcoma viability, CellTiter-Glo ATP luminescence, 48 h. Potency, µM (highest dose often 46.1 µM), without a hit: at the top dose activity, negative = less viability, hits mostly cytotoxic. 360,000 compounds, 1.6% hits;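 also: NT is the 2HG producing partner of a matched IDH1 knockdown line; 0% = DMSO-treated cells and -100% = media-only wells without cells; nearly all actives have a fitted effect of over 55% in size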
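Luminescent CellTiter-Glo readout after 48 hours of compound exposure at 37 degrees C defined viability of HT-1080-NT cells. Activity was normalized to DMSO wells and cell-free media wells; concentration-response curves were fitted and assigned curve classes.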
MCF10A rerep = A quantitative high throughput screen for small molecules that induce DNA re-replication in MCF 10a normal breast cells; Potency, µM (series often up to 46.1 µM), for inactives: at the highest dose activity, positive = re-replication, most hits filed as activators; AID 624296, 2012; 350,000 compounds, 2.9% hits; MCF 10A DNA re-replication, Hoechst nuclear intensity, 48 h; also: % of control where 0% means no effect; nearly all actives have a fitted effect of over 50% in size
HT1080 IDH1KD tx = qHTS for induction of synthetic lethality in tumor cells producing 2HG: qHTS for the HT-1080-IDH1KD cell line. HT-1080 IDH1 knockdown viability, ATP luminescence, 48 h. Potency, µM (series often up to 46.1 µM), without a hit: at the top dose activity, negative = toxicity, most hits filed as cytotoxic. 360,000 compounds, 2% hits;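 also: 0% = DMSO wells and -100% = cell-free medium wells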
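After a 2 h attachment period, IDH1KD HT-1080 cells took pin-transferred compound for 48 h at 37 °C; ATP-based luminescence after 10 min room-temperature reagent incubation reported viability.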
KB-3-1 tox = qHTS assay for MDR1-selective chemotherapeutics: Primary screen using the parental adenocarcinoma cell KB-3-1 | KB-3-1 viability, CellTiter-Glo ATP luminescence, 72 h | Potency, µM (top dose mostly 46.1 µM), actives largely listed as cytotoxic | 400,000 compounds, 1.4% hits | AID 1347075, 2019; also: % is scaled to controls: 0 for no effect and ±100 for the full control effect; nearly all actives have a fitted effect of over 60% in size
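Screening of KB-3-1 cells (DMEM, 10% FBS, phenol-red free) ran from lowest to highest compound concentration; after 72 h at 37 °C viability was read luminescently and curves fitted.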
SW480 rereplic = A quantitative high throughput screen for small molecules that induce DNA re-replication in SW480 colon adenocarcinoma cells. SW480 DNA re-replication, Hoechst DNA content imaging, 48 h. Potency, µM (top dose mostly 46.1 µM), inactives show at the highest dose re-replication activation, hits mostly activators. 340,000 compounds, 1.8% hits. AID 624297, 2012; also: % of control where 0% means no effect; nearly all actives have a fitted effect of over 55% in size
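Image-based DNA-content assay: after two days of treatment, nuclei were labelled with the DNA dye Hoechst and imaged, and hits were compounds raising the count of nuclei showing high fluorescence intensity.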
KB-V1 cytotox = qHTS assay for MDR1-selective chemotherapeutics: Primary screen using the drug-selected MDR subline cells KB-V1 | Potency, µM (doses to about 46.1 µM), actives largely listed as cytotoxic | KB-V1 MDR cells viability, CellTiter-Glo, 72 h | AID 1347076, 2019 | 400,000 compounds, 3.4% hits; also: % is scaled to controls: 0 for no effect and ±100 for the full control effect; nearly all actives have a fitted effect of over 60% in size
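Readout: CellTiter-Glo luminescence, 10 min after addition. Cells: KB-V1 MDR subline, 72 h at 37 degrees C with compound. Analysis: corrected, normalized data fitted to concentration-effect curves.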
Numbers without * were called inactive; i = inactive; ? = inconclusive; nt = no result shown; [ ] = dose if it differs, or a comment. Shown are actives, neighbours in structure and some others; about 8% of the full set was active somewhere. Calls follow the shape of the dose curve; as a rule, active = well fitted curve in the direction sought with a large enough effect; inconclusive = small, poorly fitted or top-dose-only effect, or another doubt; inactive = no such curve, though single readings can be large; an effect the other way counts as inactive or inconclusive. Potency is read from the fitted curve at half-maximal effect.

SMILES | HT1080NT lethal | MCF10A rerep | HT1080 IDH1KD tx | KB-3-1 tox | SW480 rereplic | KB-V1 cytotox
CC(=O)Cc1nsc(NC(=O)c2ccc(-c3cccc(Cl)c3)o2)n1 | -22.8% | 10.3µM* | ? | ? | ? | i
COc1ccc(CCNC(=O)C2(c3cccs3)CCOCC2)cc1OC | nt | nt | nt | i | nt | i
Cc1ccc(-n2c(=O)[nH]c3cc(C(=O)NCc4ccccc4)ccc3c2=O)cc1 | nt | nt | nt | i | nt | ?
Cc1cc(/C=C(/C#N)C(=O)Nc2ccccc2)c(C)n1-c1cccnc1 | 0.0% | 22.0% | 1.7% | i | 0.9%[9.22 µM] | i
Cc1cc(C)c(C)c(S(=O)(=O)N2CCN(c3ccccn3)CC2)c1C | -17.0% | 9.7% | -0.3% | i | -15.3% | ?
CCN(CC)S(=O)(=O)c1cc(NC(=O)CCCOc2ccc(C(C)=O)cc2)ccc1C | -7.7% | 15.9% | -16.2% | ? | -2.0% | 2.91µM*
Cc1nnc(N2CCN(C(=O)NC(C)C)CC2)c2nn(-c3ccccc3)c(C)c12 | nt | nt | nt | i | nt | i
Cc1ccc(S(=O)(=O)NCc2ccccc2)cc1C(=O)N1CC(C)CC(C)C1 (centres undefined) | 8.2% | 0.7% | 1.4% | i | 4.3% | 13µM*
Cn1cc(-c2coc3c(C(=O)NCc4cccnc4)cccc23)cn1 | 0.7% | nt | -1.1% | i | nt | i
COc1ccc(-n2c(SCC(=O)Nc3cccc(C(=O)O)c3)nnc2-c2ccco2)cc1 | 16.0% | -7.3% | 14.6% | i | -14.1% | i
CCN(CC(=O)NC(c1ccccc1)c1ccccc1)Cc1nc2ccccc2c(=O)[nH]1 | -16.1% | ? | -28.4% | i | -1.9%[9.22 µM] | i
CCCN(CCC)C(=O)Cn1c(=O)n(-c2cccc(OC)c2)c(=O)c2c3c(sc21)CCCC3 | nt | nt | nt | i | nt | i
Cc1cc(Br)ccc1OCCCCN1CCCCC1 | 20.6µM* | 12.3% | ? | i | ? | ?
COc1ccccc1C(=O)NC(CCSC)C(=O)NCC(c1cccs1)N(C)C (centres undefined) | 2.9% | -1.0% | 4.4% | i | -3.5% | ?
CC1=CC(C)(C)Nc2ccc(OC(=O)c3cccnc3)cc21 | ? | 2.59µM* | ? | ? | 3.66µM* | ?
Cc1ccccc1/C=C/c1cc[n+](C)cc1 | -23.3% | -28.8%[9.22 µM] | -19.3% | ? | -60.6% | i
CC1=CC(C)(C)N(C(=O)c2ccc(F)cc2)c2cc3c(cc21)OCO3 | -0.9% | ? | 4.0% | 20.6µM* | 14.0% | 13µM*
COc1cc(/C=C/C(=O)N2CCCN(C(=O)/C=C/c3cc(OC)c(OC)c(OC)c3)CC2)cc(OC)c1OC | 9.2% | -7.5% | -0.6% | ? | ? | i
O=C(CN1CCCc2ccccc21)N/N=C/c1ccccc1O | -21.2% | 8.3% | ? | ? | ? | 13µM*
CC1(C(=O)NCc2cccc3ccccc23)CCN1C(=O)Cc1ccc(-c2ccccc2)cc1 (centres undefined) | 18.4µM* | nt | ? | i | nt | i
Cc1ccc(O)c(Nc2nc(-c3ccccc3)nc3ccccc23)c1 | -4.6% | ? | -5.0% | i | 11.2% | i
COCC(C)NC(=S)NCCc1ccc(Cl)cc1Cl (centres undefined) | -10.5% | ? | -8.9% | i | ? | ?
O=C1/C(=C\c2ccc(Cl)c(Cl)c2)CN(C(=O)CCN2CCOCC2)C/C1=C/c1ccc(Cl)c(Cl)c1 | 5.17µM* | ? | 5.17µM* | 3.66µM* | ? | ?
CCCCn1nnnc1C(c1ccccc1)N1CCN(CC)CC1 (centres undefined) | 12.0% | nt | 9.7% | i | nt | ?
COC(=O)c1ccc(OCC2c3cc(OC)c(OC)cc3CCN2C(=O)c2cccc(C)c2)cc1 (centres undefined) | nt | nt | nt | i | nt | i
SMILES | HT1080NT lethal | MCF10A rerep | HT1080 IDH1KD tx | KB-3-1 tox | SW480 rereplic | KB-V1 cytotox
Cc1c(C(=O)N(Cc2ccco2)Cc2cccs2)oc2ccccc12 | 2.1% | ? | 7.6% | i | -4.7% | 16.4µM*
CCOC(=O)Cn1c(=O)oc2cc(S(=O)(=O)N3CCN(c4cc(C)ccc4C)CC3)ccc21 | nt | nt | nt | i | nt | ?
Cc1[nH]c(=O)[nH]c(=O)c1Sc1ccccc1[N+](=O)[O-] | 8.3% | -4.4% | 16.9% | i | -3.4% | i
CCOC(=O)C1(Cc2cccc(Cl)c2)CCCN(C(=O)c2ccoc2C)C1 (centres undefined) | -1.6% | ? | -6.6% | i | 16.4µM* | i
CCn1c(SCc2ccc(OC)cc2)nnc1-c1ccncc1 | -2.9% | 20.6µM* | -0.5%[9.24 µM] | i | -2.6% | i
C=C(C)[C@@H]1CC=C(CN2CCC(N3CCC(C(=O)N4CCCC4)CC3)CC2)CC1 | 18.4µM* | ? | 20.6µM* | ? | ? | ?
O=C(Nc1ccc2nccnc2c1)N1CCCCCC1 | nt | nt | nt | i | nt | i
COc1ccc(-c2cc(C(=O)N/N=C/c3ccc(OC)c(COCC(F)(F)C(F)F)c3)c3ccccc3n2)c(OC)c1 | -1.8% | 23.1µM* | 1.6% | i | 17.4% | i
O=C(Nc1ccc(C(F)(F)F)cc1)c1cc(S(=O)(=O)NC2CCCCCC2)ccc1F | nt | nt | nt | ? | nt | 18.4µM*
Cc1cc(NS(=O)(=O)c2ccc(NC(=O)c3ccc([N+](=O)[O-])s3)cc2)nc(C)n1 | -18.2% | 18.4µM* | -29.9% | ? | ? | i
CCCCNC(=O)Cn1c(=O)cc(C)c2c(C)nn(-c3cccc(Cl)c3C)c21 | nt | nt | nt | i | nt | i
O=Cc1cc2ccccc2nc1SCc1ccc(Cl)c(Cl)c1 | 4.11µM* | ? | 5.8µM* | 4.61µM* | ? | 5.8µM*
O=C(c1ccc(-c2nc3ccccc3s2)s1)N1CCOCC1 | 8.2µM* | ? | ? | ? | 2.5% | ?
CCc1ccc(NC(=O)Nc2ccon2)cc1 | 16.5% | -10.1% | 23.3% | i | -8.7% | i
Cc1ccc(Cn2c(=O)n(-c3cccc(C(F)(F)F)c3)c(=O)c3c(C)c(C)sc32)c(C)c1 | nt | nt | nt | i | nt | i
Cc1ccc(-c2c[n+](CC(=O)c3ccc(Br)cc3)c3n2CCCCC3)cc1 | 20.6µM* | -2.0% | ? | ? | -0.1% | i

Source: PubChem (National Center for Advancing Translational Sciences (NCATS))
